Data on 95 compounds can be found in PubChem BioAssay AID1851 (National Center for Advancing Translational Sciences (NCATS), 2009).

The campaign covered roughly 16,000 compounds. About 5,800 (36%) were called active. Roughly 23% stayed inconclusive and do not appear here. The call rests on the fitted dose curve; in most records, active means well fitted curve in the direction sought with a large enough effect; inconclusive means small, poorly fitted or top-dose-only effect, or effect the other way; inactive means no such curve, though single readings can be large or run the other way. The list shows a part of the results.

In general, AC50 refers to the concentration at which the activity in the assay is half-maximal.
On the % scale 0 is the no-effect control and ±100 the full control effect.

The target of the assay is Cytochrome P450 2C19 (Homo sapiens) (UniProt P33261). Description: Cytochrome panel assay with activity outcomes. Particulars: recombinant CYP, pro-luciferin dealkylation, luminescence, p450-cyp2c19; series mostly up to 57.1 µM.
Sequence of Cytochrome P450 2C19 (Homo sapiens) (P33261 whole entry, looked up): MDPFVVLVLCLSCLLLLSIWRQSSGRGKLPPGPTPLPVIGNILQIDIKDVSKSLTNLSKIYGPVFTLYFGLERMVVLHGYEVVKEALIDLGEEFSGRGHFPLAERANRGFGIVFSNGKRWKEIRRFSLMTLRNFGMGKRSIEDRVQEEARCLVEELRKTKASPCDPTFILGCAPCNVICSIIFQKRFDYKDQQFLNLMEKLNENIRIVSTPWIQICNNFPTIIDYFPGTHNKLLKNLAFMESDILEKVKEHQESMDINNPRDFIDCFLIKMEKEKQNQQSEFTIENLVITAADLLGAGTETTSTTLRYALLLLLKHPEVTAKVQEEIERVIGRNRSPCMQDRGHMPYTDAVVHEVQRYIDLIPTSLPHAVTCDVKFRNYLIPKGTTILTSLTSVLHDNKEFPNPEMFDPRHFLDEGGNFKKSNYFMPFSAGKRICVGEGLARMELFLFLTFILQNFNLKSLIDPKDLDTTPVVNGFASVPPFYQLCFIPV
In the case of `CC(C)NC(=O)COC(=O)c1cc(=O)[nH]c2ccccc12`, the AC50 entry was “inactive”. The same measure, in the same setting: the figure for `COc1cc(/C=C2/C(=N)N3C=CSC3=NC2=O)ccc1OCCCOc1ccccc1C` is 7.94 µM (active); for `COc1ccc(-c2nnc(SCc3cccc(C)c3)n2N)cc1` it is 2.51 µM (active).

As for `NC(=O)/C(=N\OC(=O)c1ccco1)c1nc(-c2ccc(Br)cc2)cs1`, the AC50 was 20 µM (active). On the same count and under the same terms, the figure for `CCOc1ccc2[nH]c(=O)c(CN(CCc3ccccc3)C(=O)N3CCCC3)cc2c1` is 20 µM (active). The same measure, in the same setting: the figure for `C/C(=N\NC(=S)Nc1ccc(F)cc1)C1CC1` is 0.562 µM (active); for `COC(=O)c1[nH]c2cc(OC)ccc2c1NC(=O)c1nonc1C` it is “inactive”. Still for that read-out and setting: the entry for `Cc1cnc(CNc2ncncc2-c2ccccc2C#N)cn1` is “inactive”; for `O=C(c1coc(=O)c2ccccc12)N1CCN(Cc2ccccc2)CC1` it is 2.24 µM (active).

As to `O=C(O)c1nnsc1COCc1ccccc1`, the activity, negative = inhibition is 2.27% [at 11.4 µM] (inactive). Turning to `CC1CCCN(C(=O)c2sc3cc([N+](=O)[O-])ccc3c2Cl)C1` (stereo not given), the AC50 is 3.98 µM (active).

For `Cc1ccccc1Cn1nc(C)c(NC(=O)c2sc3ccccc3c2Cl)c1C`, the AC50 is 14.1 µM (active). Same read-out and setting: the entry for `Cc1ccc(S(=O)(=O)NCc2ccccc2)cc1` is “inactive”. Still for that read-out and setting: the figure for `COc1cccc(/C=N/NC(=O)CO/N=C(\C)c2cccs2)c1OC` is 12.6 µM (active); for `N[C@@H](C(=O)O)c1ccc(P(=O)(O)O)cc1` it is 15.8 µM (active); for `CN1CCN(c2ncc3ncc(=O)n(Cc4ccc(F)cc4)c3n2)CC1` it is “inactive”. Turning to `CCNc1ncc2nc(-c3cn(C)c4ccccc34)c(=O)n(-c3ccccc3)c2n1`, the AC50 result was “inactive”.

Regarding `Cc1ccc(C(=O)CNc2nc3c(c(=O)[nH]c(=O)n3C)n2Cc2ccccc2)cc1`, the AC50 was 5.62 µM (active). With `O=C(O)c1ccccc1C1c2ccccc2Oc2ccccc21`, the activity, negative = inhibition is 9.43% [at 11.4 µM] (inactive). `N[C@H](C(=O)O)[C@@H]1C[C@@H]1C(=O)O`: the AC50 entry is “inactive”. Same read-out and setting: under `C[C@@](N)(Cc1ccc(O)c(O)c1)C(=O)O` stands “inactive”; under `CCS(=O)(=O)N(C)[C@@H]1c2cc(C#N)ccc2OC(C)(C)[C@H]1O`, “inactive”; under `Cc1nc2sccn2c(=O)c1Cl`, “inactive”. On to `O=C(O)c1cc2cc(Cl)ccc2oc1=O`, for which the AC50 entry is “inactive”. Still for that read-out and setting: the figure for `COc1cc(/C=N\Nc2ccc([N+](=O)[O-])cc2)ccc1OCC(=O)Nc1ccc(C)c(C)c1` is 3.98 µM (active); for `N#CCCn1c(=O)c(-c2cccc(C#N)c2)nc2cnc(N3CCOCC3)nc21` it is “inactive”; for `CCCCC(=O)Nc1sc2c(c1C(=O)OCC)CCC(C=O)=C2Cl` it is 14.1 µM (active). `CNc1ccnc(-c2ccccc2OC)n1`: the AC50 result was “inactive”. Same read-out and setting: the figure for `CCC/C=C(\CCC)C(NS(C)(=O)=O)c1ccccc1` (stereo not given) is 7.94 µM (active).

Take `O=C(O)[C@@H](S)[C@H](S)C(=O)O`: the activity, negative = inhibition was -39.9% [at 11.4 µM] (inactive). On to `CCn1c2ccccc2c2cc(N=C3SC(CC(=O)Nc4ccccc4OC)C(=O)N3C)ccc21` (stereo not given), for which the AC50 was 1.41 µM (active). Still for that read-out and setting: under `O=C(COc1ccc(Cl)cc1)N1CCN(Cc2ccc3c(c2)OCO3)CC1` stands 5.01 µM (active); under `Cn1c(=O)[nH]c(=O)c2c1nc(NCCCO)n2CCCc1ccccc1`, “inactive”.

On to `O=C(O)/C(=C\c1ccncc1)c1cccc2ccccc12`, for which the AC50 is 2.51 µM (active). On to `CN1CCN(c2ncncc2-c2ccc(C(=O)N(C)C)cc2)CC1`, for which the AC50 result was “inactive”. With `CCC(c1nnnn1CCOC)N1CCN(C(=O)c2ccco2)CC1` (stereo not given), the AC50 was 3.98 µM (active).

Regarding `COC(=O)C/C=C\[C@@H](C)[C@@H](/C=N\O[C@@H](C)c1cn([C@H]2COC[C@H]2O)nn1)NS(=O)(=O)c1ccc(C)cc1`, the activity, negative = inhibition is -9.22% [at 11.4 µM] (inactive). In the case of `O=c1nc(-c2ccccc2)cc(C(F)(F)F)[nH]1`, the AC50 result is “inactive”. Take `O=C(CCCN1C(=O)c2cccc3cccc(c23)C1=O)N1CCc2ccccc2C1`: the AC50 was 3.98 µM (active). Consider `O=C(Oc1ccc2c(c1)CN(Cc1ccccc1)CO2)c1ccccc1`, for which the activity, negative = inhibition is -25.4% [at 11.4 µM] (inactive). The same measure, in the same setting: the figure for `COC(=O)[C@@H]1CC[C@H](C)[C@@H](c2ccc(C)cc2)N1C(=O)c1ccc(/C=N\OCC[C@@H]2C=C[C@H](OC(C)=O)[C@H](COC(C)=O)O2)cc1` is -15.5% [at 11.4 µM] (inactive). As for `CS(=O)(=O)N1CCC2(CCN(c3ccccc3)CC2)CC1`, the AC50 result is “inactive”. Take `Cc1ccc(-c2cc(C(=O)NCc3ccco3)c3ccccc3n2)s1`: the AC50 is 3.98 µM (active). On the same count and under the same terms, the entry for `O=C(O)CC/C=C\C[C@@H]1CO[C@H](c2ccccc2Cl)O[C@@H]1c1ccccc1O` is “inactive”. As to `NC(=O)/C(=C\c1ccncc1)c1cccc2ccccc12`, the AC50 was 2.51 µM (active). For the compound `O=C1CCCN1CC(CN1CCOCC1)Sc1nnnn1-c1ccccc1` (stereo not given), the AC50 was 14.1 µM (active). Regarding `CC(C)(C)N(NC(=O)Nc1ccccc1)C(=O)c1ccccc1Cl`, the AC50 was 11.2 µM (active). The same measure, in the same setting: the figure for `Cc1nc2ccccc2c(=O)n1NC(=O)c1ccccc1Cl` is 20 µM (active). For `CC(C)C12CC[C@@]3(CC[C@H]4[C@@](C)(CCC[C@]4(C)C(=O)O)[C@@H]3C1)[C@@H](CN)C2`, the activity, negative = inhibition was 8.51% [at 11.4 µM] (inactive).

For `Cc1ccc(C(=O)COC(=O)CNC(=O)Cc2ccccc2)cc1[N+](=O)[O-]`, the AC50 result was “inactive”. Still for that read-out and setting: the figure for `Cc1cccc(OCCCC(=O)Nc2ccccc2C(F)(F)F)c1` is 7.08 µM (active); for `O=C(c1cccc(F)c1)N1CCC2(CCCN(c3cccc(-c4ccccc4)c3)C2)CC1` it is 7.94 µM (active). On the same count and under the same terms, under `COc1ccc(NC(=O)N2CC[C@@]3(CCCN(C(=O)c4cccc(F)c4)C3)C2)cc1` stands “inactive”; under `O=C(c1ccccc1)c1ccc2n1CC[C@H]2C(=O)O`, “inactive”.

As to `O=C(N/N=C/c1cccc(OCc2ccccc2)c1)c1cccs1`, the AC50 was 5.01 µM (active). Still for that read-out and setting: under `COc1ccccc1CCn1c(=O)c(-c2ccc(F)c(F)c2)nc2cncnc21` stands 1.26 µM (active). Consider `CCN1CCC[C@@H](OC(=O)C(c2ccccc2)c2ccccc2)C1`, for which the activity, negative = inhibition is -20.1% [at 25.6 µM] (inactive).

As for `CO/N=C\c1ccc(C(=O)N2[C@H](c3ccc(C)cc3)[C@@H](C)CC[C@H]2C(=O)OC)cc1`, the activity, negative = inhibition was -39.6% [at 11.4 µM] (inactive). Consider `S=c1[nH]nc(C2CCCCC2)n1/N=C/c1cccs1`, for which the AC50 was 0.708 µM (active). Same read-out and setting: under `CC(C)CN1CC[C@@]2(CCCN(S(=O)(=O)c3ccccc3)C2)C1` stands “inactive”. On the same count and under the same terms, under `CCC(=O)N(C)/C=C1\Sc2ccccc2C1=O` stands 20 µM (active); under `Cn1c(CNS(=O)(=O)c2ccc(Cl)cc2)n[nH]c1=S`, “inactive”. Same read-out and setting: under `Cc1cc(-c2n[nH]c(=S)o2)c(C)n1-c1ccccc1` stands “inactive”; under `c1ccc(C(c2ccccc2)N2CC[C@@]3(CCCNC3)C2)cc1`, “inactive”. As for `Cc1cc(C(=O)CSc2nnc(N)s2)c(C)n1CCc1ccc(F)cc1`, the AC50 was 0.794 µM (active). On the same count and under the same terms, under `CO/N=C\[C@@H](NS(=O)(=O)c1ccc(C)cc1)[C@H](C)/C=C\CC(=O)OC` stands 3.16 µM (active); under `COc1ccc(Cc2nnc(NC(=O)c3ccco3)s2)cc1`, 14.1 µM (active); under `C/C(=N\NC(=O)c1ccncc1)c1ccc2ccccc2c1O`, 0.501 µM (active). As to `COC(=O)[C@H](CCSC)NC(=O)C/C=C\[C@@H](C)[C@@H](CO)OC`, the activity, negative = inhibition was -1.07% [at 11.4 µM] (inactive).

In the case of `Nc1nc(N)nc(CC(=O)O)n1`, the activity, negative = inhibition is -6.24% [at 11.4 µM] (inactive). Regarding `Cc1noc(C)c1-c1nc(NCCN2CCOCC2)c2ccccc2n1`, the AC50 was 7.94 µM (active).

As to `CNc1cnn(-c2ccccc2)c(=O)c1Cl`, the AC50 entry was “inactive”. `CNC(=O)c1c(I)c(C(=O)NCC(=O)Nc2c(I)c(C(=O)O)c(I)c(C(=O)NCCO)c2I)c(I)c(N(C)C(C)=O)c1I`: the activity, negative = inhibition is -35.8% [at 25.6 µM] (inactive).

`Cc1cc(C(C)(C)C)c(O)c(C)c1CC1=NCCN1`: the AC50 entry is “inactive”. Same read-out and setting: the figure for `O=C(CCNC(=O)Cn1cnc2ccccc2c1=O)NCC1COc2ccccc2O1` (stereo not given) is 28.2 µM (active).

In the case of `Cn1cc(-c2nc3cnc(N4CCNCC4)nc3n(Cc3ccc(F)cc3)c2=O)c2ccccc21`, the AC50 is 7.94 µM (active). On the same count and under the same terms, under `CC[n+]1c(/C=C/Nc2ccccc2)oc2ccccc21` stands “inactive”; under `COc1ccc(C(=O)N2CCC3(CC2)CN(Cc2ccc(C#N)cc2)C3)cc1`, “inactive”; under `O=C(c1cnc(N2CCN(c3ncccn3)CC2)c2ccccc12)N1CCN(c2ccccn2)CC1`, 5.01 µM (active). Same read-out and setting: under `Cc1ccc(C)c(/C(O)=C2\C(=O)C(=O)N(Cc3cccnc3)C2c2cccnc2)c1` (stereo not given) stands “inactive”. The same measure, in the same setting: the figure for `CCCCOC(=O)CSc1nnc(-c2cc(OC)c(OC)c(OC)c2)o1` is 15.8 µM (active); for `CNC(=O)[C@H]1O[C@H](n2cnc3c(NCc4cccc(I)c4)ncnc32)[C@@H](O)[C@@H]1O` it is “inactive”; for `Cc1ccccc1OCC(O)Cn1c2ccccc2c2ccccc21` (stereo not given) it is 0.631 µM (active).

On to `Cc1ccc(SCCNC(=S)Nc2ccc(C)c(C)c2)cc1`, for which the AC50 is 3.16 µM (active). As for `CN(C)c1ccc(-c2nc(-n3ccnc3)c3ccccc3n2)cc1`, the half-maximal activity concentration (AC50) is 2.51 µM (active). As to `O=C(O)[C@@H]1CS[C@@]2(CCCN(Cc3ccccc3)C2)N1`, the activity, negative = inhibition is 7.34% [at 11.4 µM] (inactive). As for `O=C(O)C[C@@H](C(=O)O)C1c2ccccc2-c2ccccc21`, the activity, negative = inhibition was 26.9% [at 11.4 µM] (inactive). With `CCN(CC)CC[n+]1ccc2c(C)c3[nH]c4ccccc4c3c(C)c2c1`, the activity, negative = inhibition is 2.93% [at 11.4 µM] (inactive). Consider `NC(N)=NN=Cc1c(Cl)cccc1Cl`, for which the AC50 entry was “inactive”.

Consider `ClC(Cl)(Cl)C(N1CCN(c2ccccc2)CC1)N1CCN(c2ccccc2)CC1`, for which the activity, negative = inhibition was 21% [at 11.4 µM] (inactive). Still for that read-out and setting: under `NC(=O)Nc1n[nH]c(-c2ccccc2)n1` stands 13.8% [at 11.4 µM] (inactive); under `CC(C)(C)N1C(=O)[C@@H]2[C@H]3C(=CC[C@H]2C1=O)C(=O)[C@H]1O[C@H]1[C@H]3O`, 18.8% [at 11.4 µM] (inactive).

`CC(NC(=O)CN1CCCC1)C12CC3CC(CC(C3)C1)C2` (stereo not given): the AC50 is 15.8 µM (active). Take `O=C(CSc1nnc2c(n1)[nH]c1ccc(F)cc12)OCc1ccccc1`: the AC50 is 0.398 µM (active). The same measure, in the same setting: under `CCN(CC)Cc1c(O)ccc2c(=O)c(Oc3ccccc3OC)coc12` stands “inactive”.
